The full ranking holds about 35,000 sequences; the median of “fluorescence intensity (a.u.)” is about 10,000, and the highest 2% start at about 52,000. The list comes from a sample in which the highest values are over-represented; it also holds similar and randomly drawn sequences.

This assay addresses T1, OsWOX13 (Oryza sativa, UniProt Q5QMM3 1-267).
T1 sequence: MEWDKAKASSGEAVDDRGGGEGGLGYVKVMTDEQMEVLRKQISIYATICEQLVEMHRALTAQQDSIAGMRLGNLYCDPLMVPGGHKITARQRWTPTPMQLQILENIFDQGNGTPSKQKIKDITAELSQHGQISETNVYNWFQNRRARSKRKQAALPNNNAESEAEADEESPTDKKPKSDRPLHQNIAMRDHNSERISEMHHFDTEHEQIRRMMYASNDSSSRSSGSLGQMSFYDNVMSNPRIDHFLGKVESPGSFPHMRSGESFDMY
Kind of assay: protein-binding microarray (RPBM); PBS, 2% BSA, 51.3 ng/ul salmon testes DNA, 50 uM zinc acetate, 200 nM TF, 25 C, 1 h; high values mean tight binding. The settings on record: protein: recombinant; tags: N-terminal polyhistidine and DsRed monomer fusion (pET32a); label: CyDye5-dUTP incorporated in the synthesized complementary strand; 3' TTTTT single-stranded linker to array surface; dsDNA, one strand shown. Summed up: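 Ni–NTA purification followed expression in E. coli BL21-CodonPlus of transcription factors fused N-terminally to a polyhistidine tag and DsRed. At 200 nM in PBS with 2% BSA, salmon testes DNA and 50 µM zinc acetate, the protein was incubated for 1 h at 25 °C with a custom Agilent array that had been primer-extended with Cy5-dUTP and blocked with 2% BSA. After washing, the array was read on an Axon 4000B scanner. The binding signal is per-feature fluorescence intensity in arbitrary units.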
As for “TCGACTTCTGATTGATGTCAGTAATGGTGTACCAGTGCTGCGGAGTCACCTAGTGCAG”, the binding signal was 41200 fluorescence intensity (a.u.).
Consider “AATTCTGTGATTAGCGGGTGCTTTTCGAATGGATGGCATGCGGAGTCACCTAGTGCAG”, for which the binding signal is 29200 fluorescence intensity (a.u.).
The result for “CTACTATCAATCGACCAATTCCAATCTCATCGTTACAGGACGGAGTCACCTAGTGCAG” reads 4190 fluorescence intensity (a.u.); that for “TTGATTTGGTTGATTGCCTCCTTCGTTCGTCCACGCTCAACGGAGTCACCTAGTGCAG”, 57100 fluorescence intensity (a.u.).
With “TCCCCTCTGATTAATTAATTAATTAATTAATTAGCTAAAACGGAGTCACCTAGTGCAG” the figure was 65500 fluorescence intensity (a.u.); with “AAAATTATATAATTATAATTTATTTTATTGCAACTTGATTCGGAGTCACCTAGTGCAG”, 27000 fluorescence intensity (a.u.); with “ATTAATTGATTGGATTGGTTGTGTGCATTATTTCATCTAACGGAGTCACCTAGTGCAG”, 65200 fluorescence intensity (a.u.).
On to “TTCCAACCAATCATAACCCAATAAGAGCAAAATGGAAAACCGGAGTCACCTAGTGCAG”, for which the binding signal is 4060 fluorescence intensity (a.u.).
The result for “GTTGGTTAATTGCAATTTAATTGTTGTATTGTAAGAGTCTCGGAGTCACCTAGTGCAG” reads 56100 fluorescence intensity (a.u.); that for “CCGATGTTTGATTGTTCGTTTTATTTGAAAGCCTTTTATGCGGAGTCACCTAGTGCAG”, 20800 fluorescence intensity (a.u.); that for “ATCAATAATTGAACATATTTTCATAATAAATTTGTCTTGGCGGAGTCACCTAGTGCAG”, 42100 fluorescence intensity (a.u.).
In the case of “AGATAGATAGATAGATAGATAGATAGATAGATAGATAGATCGGAGTCACCTAGTGCAG”, the binding signal was 55700 fluorescence intensity (a.u.).
Turning to “TTTCATGTAAATTAACACGAGCCTGAATCCTCCGTTGAAGCGGAGTCACCTAGTGCAG”, the binding signal is 3750 fluorescence intensity (a.u.).
As for “ACCATTGATGGTCCCAATTTAAAATATTTGGCCGAATCTTCGGAGTCACCTAGTGCAG”, the binding signal is 3840 fluorescence intensity (a.u.).
In the case of “GTACAATTTTCATAATTTGCATAAATCGAAAAGAAAAGTGCGGAGTCACCTAGTGCAG”, the binding signal was 12400 fluorescence intensity (a.u.).
Regarding “GTATATTTAATAATAAATCAACTCGCAATGAGACAAAATGCGGAGTCACCTAGTGCAG”, the binding signal was 4570 fluorescence intensity (a.u.).
“CTAAACCGCATAATAATTTACAGAAATGCCCCTCACCTCCCGGAGTCACCTAGTGCAG”: the binding signal is 11300 fluorescence intensity (a.u.).
Take “TTCCGATTGAGGAATGTTATTCACACAAGCGCAGGAGATGCGGAGTCACCTAGTGCAG”: the binding signal is 4130 fluorescence intensity (a.u.).
Consider “GTCTCGATATAATTATGAATTTTGAAATATATAAACCCATCGGAGTCACCTAGTGCAG”, for which the binding signal is 8250 fluorescence intensity (a.u.).
“ATTGATTTACGGGATTGAAGTTAGTATAATTACATGTAAGCGGAGTCACCTAGTGCAG”: the binding signal was 53600 fluorescence intensity (a.u.).
With “GGTGATTGCATTTGATTGGGTGGAAAAGGTTTGATTTTGTCGGAGTCACCTAGTGCAG”, the binding signal is 64900 fluorescence intensity (a.u.).
“TGCACGCTAATTTGCCTTGCTGCTGCTGCTACTAGGGCGGCGGAGTCACCTAGTGCAG”: the binding signal was 4920 fluorescence intensity (a.u.).
The result for “CTTGATTGACGACCATCTCGTGGTTACCAATTCCATCACCCGGAGTCACCTAGTGCAG” reads 60000 fluorescence intensity (a.u.); that for “GAATAATCAATTGCCGAATACGTTCTGGACATGGATATTGCGGAGTCACCTAGTGCAG”, 6880 fluorescence intensity (a.u.).
With “AAAGTAATTAGTGTTTTCTTGATTAGTCTTTTCCTTGTATCGGAGTCACCTAGTGCAG”, the binding signal is 42700 fluorescence intensity (a.u.).
With “TACCCATCTTCCATTGACAGACAATTGGGCCCCACTCCGCCGGAGTCACCTAGTGCAG”, the binding signal is 7450 fluorescence intensity (a.u.).
Turning to “AGAATATGATTTTAAAATTAATTTTAGGGGAGGGTTTTACCGGAGTCACCTAGTGCAG”, the binding signal is 26000 fluorescence intensity (a.u.).
With “GTTAACGACCAAAATTGGTAGCATCGACACCTCCCTGGGCCGGAGTCACCTAGTGCAG”, the binding signal was 4240 fluorescence intensity (a.u.).
Regarding “TTTGGTTGAAATTGAAACGATGTGATGGAAAAGTTGGAAGCGGAGTCACCTAGTGCAG”, the binding signal is 5010 fluorescence intensity (a.u.).
For “ACCAAGTAATTGATATCTAGAAATCCGATACCTAGTACCACGGAGTCACCTAGTGCAG”, the binding signal is 55000 fluorescence intensity (a.u.).
Take “AAGTGATTGAAATTTAATTCATGATCCTAAACCATACAACCGGAGTCACCTAGTGCAG”: the binding signal was 53200 fluorescence intensity (a.u.).
With “TTTGATTTGATTTGATTTGATTGAATTAATTTGAGTCCGACGGAGTCACCTAGTGCAG” the figure was 65400 fluorescence intensity (a.u.); with “CTGATTAACTCTTCAATCAAATCCCTAACTTGAGTGCATGCGGAGTCACCTAGTGCAG”, 57200 fluorescence intensity (a.u.).
“TAACCTTAATTAATTGATTAAATTACAAATATTCTAGCCCCGGAGTCACCTAGTGCAG”: the binding signal is 44000 fluorescence intensity (a.u.).
As for “ATGATTGATTGCTTTTCCTAAATCCTAACCATGATGCTGTCGGAGTCACCTAGTGCAG”, the binding signal was 65000 fluorescence intensity (a.u.).
The result for “TATGAATTGACTATTATATTGGCTATGGATGATTTGTAGTCGGAGTCACCTAGTGCAG” reads 30100 fluorescence intensity (a.u.); that for “ATGATTGATGTCTTTTATTTTCTTTGTACTAAGGAGCTTGCGGAGTCACCTAGTGCAG”, 62700 fluorescence intensity (a.u.); that for “CTAATGACGAGATTAATTAGGCTTAATAAATTCGTCTCGCCGGAGTCACCTAGTGCAG”, 54800 fluorescence intensity (a.u.).
“TTTATTTAATTGATTCGATGAACTTTGTGCCATTAAAATTCGGAGTCACCTAGTGCAG”: the binding signal was 35000 fluorescence intensity (a.u.).
In the case of “GATAGATAGATAGATAGATAGATAGATTTGTTGGCTGTGTCGGAGTCACCTAGTGCAG”, the binding signal is 63500 fluorescence intensity (a.u.).
The result for “ACATGGGAATTTTGGTGGGATGGGGATGGGGATGGGGAATCGGAGTCACCTAGTGCAG” reads 7450 fluorescence intensity (a.u.); that for “GATAACTGGTGTGGAGGCTGCGGCGTGGGTGGTAAAGCACCGGAGTCACCTAGTGCAG”, 3220 fluorescence intensity (a.u.); that for “ATTAGTTGGATTGATTCAAACAAAGAGGTGATAATAATTGCGGAGTCACCTAGTGCAG”, 11900 fluorescence intensity (a.u.).
With “TCAAGCTTCTGCAATTTAGTTGATTGATCGAATTAATCAGCGGAGTCACCTAGTGCAG” the figure was 24600 fluorescence intensity (a.u.); with “AGCTAATACTTAATTAATCACGCGTTAATGGACTGCTCCGCGGAGTCACCTAGTGCAG”, 26700 fluorescence intensity (a.u.); with “CTTTAATTTCTTCTTCTTTTCCACATATAATAATAATATACGGAGTCACCTAGTGCAG”, 4030 fluorescence intensity (a.u.).
As for “GTCTTGTTCATAATAGACTGGACTCTTTGATTCCTGTGTGCGGAGTCACCTAGTGCAG”, the binding signal is 3330 fluorescence intensity (a.u.).
As to “TAAAAGATTTGTATCACAAATTAGTCGCAATTTGTATAATCGGAGTCACCTAGTGCAG”, the binding signal is 9610 fluorescence intensity (a.u.).
For the sequence “TATAATTACATTGTAACTGTATTGTAAATACATTTTAATTCGGAGTCACCTAGTGCAG”, the binding signal is 5830 fluorescence intensity (a.u.).
For the sequence “TCTGATGAACACATTGAGAAAGCAGATGAAGTTGCAGTGTCGGAGTCACCTAGTGCAG”, the binding signal is 5120 fluorescence intensity (a.u.).
Consider “AAAATAAATTTGACTGTGAATATACGTTAACTGGTCATAGCGGAGTCACCTAGTGCAG”, for which the binding signal was 23100 fluorescence intensity (a.u.).
On to “GGTCGATCCATCGATTGATGGATCAATAATGCAAGCAAGCCGGAGTCACCTAGTGCAG”, for which the binding signal is 5030 fluorescence intensity (a.u.).
As for “ATTTCAGATTGGGTTATTTGAGAGCTAAATTTCTAATGTACGGAGTCACCTAGTGCAG”, the binding signal is 4680 fluorescence intensity (a.u.).
With “GTGATTGATATCGATTCTGATTGATGCCTTTGCCTGGTACCGGAGTCACCTAGTGCAG”, the binding signal was 57000 fluorescence intensity (a.u.).
With “CATCCAAATTGGCAAAGGCCGCCTCTTTCTTTAATTAACCCGGAGTCACCTAGTGCAG” the figure was 14100 fluorescence intensity (a.u.); with “ACTTGACAGCCCTAATTGATCTTATTACATGCAGAGGATCCGGAGTCACCTAGTGCAG”, 56300 fluorescence intensity (a.u.); with “AGATGCTGCATGGTTGATTGGTTTCAAGTAATTTCATGGGCGGAGTCACCTAGTGCAG”, 7340 fluorescence intensity (a.u.).
Take “AGTGGTGATGGGCACAATGGTGATTAGAGTGGCGGAGATCCGGAGTCACCTAGTGCAG”: the binding signal is 7460 fluorescence intensity (a.u.).
Take “ACAAATTGGTCACTGGCTGAATAGTTTCTACATCAGTTAACGGAGTCACCTAGTGCAG”: the binding signal was 6570 fluorescence intensity (a.u.).
Turning to “GTATGTTATTATATCAATTAGATTTATGCTAGCACTGTCGCGGAGTCACCTAGTGCAG”, the binding signal was 15200 fluorescence intensity (a.u.).
For the sequence “CGGTCAAATTATCCAAATTAATTAAAGAGGGAACTCGGTCCGGAGTCACCTAGTGCAG”, the binding signal is 35300 fluorescence intensity (a.u.).
With “TGTAACAAACAGGCTGTAACGGCACCGTAATAAACCCAACCGGAGTCACCTAGTGCAG” the figure was 6570 fluorescence intensity (a.u.).

(Values after paper PMC7819943, “Rice protein-binding microarrays: a tool to detect cis-acting elements near promoter regions in rice”.)
